# Measured values taken from PubChem BioAssay (EPA / NIEHS).
# Activity calls are given as the source filed them. Rule for the calls: active = hit-call score of the fitted dose curve at least 0.9, where 1 is the maximum; inactive = score below 0.9.
# Assay: CEETOX_H295R_ESTRONE: CeeTox H295R High-throughput Steroidogenesis Assay for Estrone (AID 2283441);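 note: estrone secreted into medium measured by LC-MS/MS after dansyl derivatization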;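 for AC50: human adrenal H295R cells prestimulated with forskolin for two days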
# Details: actives raise or lower the signal
# Description: CEETOX_H295R is a cell-based, multiplexed-readout assay that uses H295R, a human adrenal gland cell line, with measurements taken at 48 hours after chemical dosing in a 96-well plate.CEETOX_H295R_ESTRONE is one of 23 assay component(s) measured or calculated from the CEETOX_H295R assay. It is designed to make measurements of hormone induction, a form of inducible reporter, as detected with absorbance signals by HPLC-MS-MS technology.Data from the assay component CEETOX_H295R_ESTRONE was analyzed into 1 assay endpoint. This assay endpoint, CEETOX_H295R_ESTRONE, was analyzed with bidirectional fitting relative to DMSO as the negative control and baseline of activity. Using a type of inducible reporter, gain or loss-of-signal activity using HPLC-MS-MS was used to understand synthesis of Estrone in H295R cell line at 48hr of chemical exposure. To generalize the intended target to other relatable targets, this assay endpoint is annotated to the steroid hormone intended target family, where the subfamily is estrogens.
# Cell culture and media preparation procedures were conducted in accordance with OECD Test No. 456 guidelines, with minor modifications. H295R cells (ATCC CRL-2128) were expanded for 5 passages and frozen in batches in liquid nitrogen. Prior to the steroidogenesis assay, H295R cells were thawed and passed at least 4 times. The maximum passage was 10. […] After seeding cells into 96-well plates at 50-60% confluency, cells were allowed to adhere overnight. Prior to chemical testing, culture medium was replaced with 175 uL medium containing 10 uM forskolin to stimulate steroidogenesis for 48 hours. Following prestimulation, forskolin medium was replaced with medium containing test chemical solubilized in DMSO (ensuring a final concentration of 0.1% DMSO). Test chemicals were incubated for 48 hours, then the medium was removed and split into 2 vials containing approximately 75uL each, and stored at -80 C prior to hormone analysis. For steroid quantification, media samples were shipped to OpAns, LLC (Durham, NC) on dry ice, and samples were thawed to room temperature prior to liquid-liquid extraction. Steroid hormones were extracted from media samples using methyl tertbutyl ether (MTBE). An extra derivatization with dansyl chloride was included for estrogen (estrone and estradiol) detection only. Steroid hormones were separated by HPLC, eluted using a reverse phase C18 gradient with electrospray positive ionization, followed by quantification by tandem mass spectrometry (MS/MS). Data were acquired on a MassHunter Workstation Acquisition version B03.01 (Agilent Technologies, Inc.) and processed using MassHunter Quantitative Analysis for QQQ. Accuracy was determined for each hormone analyte from 3 standards to determine upper and lower limits of quantification (ULOQ and LLOQ, respectively) using a 7-point standard curve. Precision and accuracy of the extraction and quantification methods were calculated as the percent relative standard deviation (%RSD) of the spiked standards and percent spiked standard recovered, respectively. The goal was to achieve 100% accuracy (i.e., recover all spiked-in standard at quantification with minimal loss during run time) and good precision (i.e., have %RSD <15% to ensure reproducibility). Test medium was removed following chemical exposure, and cell viability was evaluated in the same wells by MTT. MTT procedures were as follows: after removal of test medium, 500 uL of 0.5 mg/ml of 3-[4,5-dimethylthiazol-2-y]2,5-diphenyltetrazoliumbromide solution was added to the cells. Following a 4-hour incubation at 37 C and 5% CO2 to allow formazan-crystal formation, the MTT solution was removed and blue formazan salt crystals were solubilized using 500uL anhydrous isopropanol with shaking for 20 minutes. Absorbance was read at 570 and 650nm using a Packard Fusion microplate reader. Background correction of absorbance units was used to determine percent change relative to controls. […] […]
SMILES,outcome,AC50
CC(C)(c1ccc(O)cc1)c1ccc(O)cc1,inactive,–
C[C@]12C[C@H](O)[C@H]3[C@@H](CCC4=CC(=O)CC[C@@]43C)[C@@H]1CC[C@@H]2C(=O)CO,inactive,–
C#CCOC(=O)[C@@H](C)Oc1ccc(Oc2ncc(Cl)cc2F)cc1,inactive,–
CCCCCOC(=O)COc1cc(N2C(=O)C3=C(CCCC3)C2=O)c(F)cc1Cl,inactive,–
CCOC(=O)c1ccc(O)cc1,inactive,–
c1ccc2[nH]c(-c3cscn3)nc2c1,inactive,–
CCCCC(CC)CN1C(=O)C2C3C=CC(C3)C2C1=O (stereo not drawn),inactive,–
CCN(Cc1c(F)cccc1Cl)c1c([N+](=O)[O-])cc(C(F)(F)F)cc1[N+](=O)[O-],–,13.7 µM (active)
CC(=O)S[C@@H]1CC2=CC(=O)CC[C@]2(C)[C@H]2CC[C@@]3(C)[C@@H](CC[C@@]34CCC(=O)O4)[C@H]12,inactive,–
O=C(Nc1ccc([N+](=O)[O-])cc1Cl)c1cc(Cl)ccc1O,inactive,–
CCCN(CCC)C(=O)SCC,inactive,–
CC(=O)[C@H]1CC[C@H]2[C@@H]3CCC4=CC(=O)CC[C@]4(C)[C@H]3CC[C@]12C,inactive,–
CCCCOC(=O)[C@@H](C)Oc1ccc(Oc2ccc(C(F)(F)F)cn2)cc1,inactive,–
